A short description of assay [1]: AP1 Signaling Pathway (AID 357; active means well fitted curve in either direction with a large enough effect, not every such curve was filed as active;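 further: ME-180 reporter cells stimulated with EGF at its EC50 level; on the % scale 0 is the no-effect control and ±100 the full control effect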). To be noted: ME-180 (cervical carcinoma) AP-1-bla reporter, EGF-induced, beta-lactamase ratio, 5 h; at 7.69 µM (top of the series) unless noted. The procedure, abridged:
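Titration-series screen for positive or negative modulators of EC50 EGF-induced signaling in ME-180 cells carrying an AP-1-driven beta-lactamase reporter. After 5 hours at 37 degrees Celsius, CCF4 460nm/530nm emission ratio gave %Activity; AC50 values derived.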

In assay [2] the target is Cytochrome P450 1A2 (Homo sapiens) (UniProt P05177). Description: p450-cyp1a2 (AID 410; calls by dose curve; further: potency means the concentration at half of the fitted maximal effect). The procedure, abridged: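 Read-out is luminescence from luciferin produced by CYP1A2 demethylation of Luciferin-ME (100uM, at Km). Detection reagent stopped the 60 min NADPH-dependent reaction; signals were normalized to 57 uM furafylline.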
Sequence of Cytochrome P450 1A2 (Homo sapiens) (P05177 whole entry, looked up): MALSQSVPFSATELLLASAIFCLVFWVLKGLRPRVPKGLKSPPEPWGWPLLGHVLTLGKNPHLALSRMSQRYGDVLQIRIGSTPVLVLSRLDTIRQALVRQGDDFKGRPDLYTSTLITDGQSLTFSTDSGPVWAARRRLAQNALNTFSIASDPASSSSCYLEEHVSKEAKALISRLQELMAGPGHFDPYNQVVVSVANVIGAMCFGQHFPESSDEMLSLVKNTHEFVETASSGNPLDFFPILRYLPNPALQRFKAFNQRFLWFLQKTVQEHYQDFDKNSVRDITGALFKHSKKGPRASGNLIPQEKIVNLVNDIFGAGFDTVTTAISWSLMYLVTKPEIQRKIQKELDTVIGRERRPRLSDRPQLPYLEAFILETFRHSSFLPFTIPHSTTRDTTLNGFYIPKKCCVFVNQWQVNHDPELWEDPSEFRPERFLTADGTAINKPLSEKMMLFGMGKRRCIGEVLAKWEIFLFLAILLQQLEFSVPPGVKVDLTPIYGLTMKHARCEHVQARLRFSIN
Assay [3] can be described thus: NFAT Signaling Pathway (AID 444; active means well fitted curve in either direction with a large enough effect, not every such curve was filed as active;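 further: carbachol stimulus at about its EC50 of 1 µM final; on the % scale 0 is the no-effect control and ±100 the full control effect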). To be noted: Jurkat NFAT-bla M1, carbachol, beta-lactamase ratio, 5 h; at 7.69 µM (top of the series) unless noted. The procedure, abridged: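 Read-out: CCF4 FRET ratio (460 nm/530 nm) after 1 h RT dye loading, used for %activity and AC50 from titration series. Cells: Jurkat NFAT-β-lactamase/M1 line, treated with compound plus 1 uM carbachol for 5 h, 37 °C.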

A short description of assay [4]: Stat Signaling Pathway (AID 446; active means well fitted curve in either direction with a large enough effect, not every such curve was filed as active;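 further: ME-180 cervical cancer cells given 40 pM IL-6 alongside compound; SIE-controlled beta-lactamase reporter measured as 460/530 nm FRET emission ratio; on the % scale 0 is the no-effect control and ±100 the full control effect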). The method, boiled down:
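Compound effects on IL-6-induced STAT reporter activity were measured in ME-180 cells. After overnight culture, cells were co-treated with 40 pM IL-6 for 5 hrs before beta-lactamase substrate loading at room temperature.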

For assay [5], the target named is Glucocorticoid receptor (Homo sapiens) (UniProt P04150). Description: GR-GFP Redistribution (AID 450;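 active means compounds whose dose series gives a full or clear partial fitted curve of increased nuclear translocation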; further: potency means the concentration at half of the fitted maximal effect). To be noted: U2OS GR-GFP nuclear translocation, laser cytometry, 2 h.
Sequence of Glucocorticoid receptor (Homo sapiens) (P04150 whole entry, looked up, the tested form may be a part): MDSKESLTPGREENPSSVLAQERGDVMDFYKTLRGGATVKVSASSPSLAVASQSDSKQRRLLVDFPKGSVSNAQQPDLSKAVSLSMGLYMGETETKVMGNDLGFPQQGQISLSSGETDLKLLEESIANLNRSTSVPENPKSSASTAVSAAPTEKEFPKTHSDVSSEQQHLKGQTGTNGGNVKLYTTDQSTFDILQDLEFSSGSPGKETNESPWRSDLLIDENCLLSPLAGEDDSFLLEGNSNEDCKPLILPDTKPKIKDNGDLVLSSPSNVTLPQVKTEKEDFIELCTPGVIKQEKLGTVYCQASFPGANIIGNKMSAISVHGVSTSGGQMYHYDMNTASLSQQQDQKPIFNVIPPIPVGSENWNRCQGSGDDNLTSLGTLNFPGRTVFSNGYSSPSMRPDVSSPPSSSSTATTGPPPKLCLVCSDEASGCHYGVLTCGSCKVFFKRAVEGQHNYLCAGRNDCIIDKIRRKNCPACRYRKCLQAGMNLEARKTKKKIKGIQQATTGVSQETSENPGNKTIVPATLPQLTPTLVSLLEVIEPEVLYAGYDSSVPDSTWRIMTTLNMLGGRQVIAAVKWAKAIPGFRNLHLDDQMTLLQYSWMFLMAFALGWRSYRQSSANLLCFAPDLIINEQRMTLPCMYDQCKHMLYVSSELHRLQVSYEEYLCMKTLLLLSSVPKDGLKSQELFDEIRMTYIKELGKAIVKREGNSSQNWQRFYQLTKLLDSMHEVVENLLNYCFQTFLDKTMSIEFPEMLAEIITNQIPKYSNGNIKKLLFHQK
For assay [6] the target is unchanged. The experiment in a line: GR-EFC Redistribution (AID 451; calls by dose curve; further: potency means the concentration at half of the fitted maximal effect). Particulars: CHO-K1 GR-EFC translocation, beta-gal luminescence, 2 h. The method, boiled down: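 Translocation of GR-ED fusion to nuclear EA restores b-gal, read by luminescence after 1 h room-temperature detection. Engineered CHO-K1 biosensor cells, 1,000/well, exposed 2 h at 37 C to titrations up to 46 uM final.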

The target in assay [7] is Mitogen-activated protein kinase 10 (Mus musculus) (UniProt Q61831). Description: JNK3 AlphaScreen Assay (AID 530; active means well fitted curve in either direction with a large enough effect, not every such curve was filed as active;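 further: kinase came from lysate of stimulated human HepG2 cells; signal reports phosphorylation of biotinylated GST-cJun 1-79 at Ser73 with 10 µM ATP; on the % scale 0 is the no-effect control and ±100 the full control effect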). The procedure, abridged: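 Kinase buffer: 20 mM Tris-HCl pH 7.6, 10 mM MgCl2, 1 mM DTT, 0.1 mM Na3VO4, 0.01% Tween-20; ATP 10 uM. Substrate biotin-GST-cJun(1-79), enzyme from activated HepG2 lysates. Detection by Ser73 phospho-antibody AlphaScreen.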
On the technique in general: Bead proximity is the source of the signal in Alpha formats.

Assay [8] concerns the target 3',5'-cyclic-AMP phosphodiesterase 4B (Homo sapiens) (UniProt Q07343). The experiment in a line: qHTS Assay for Inhibitors of PDE-IV (AID 607; active means well fitted activation curve with a large enough effect in the main read-out, with a control signal flat, not every such curve was filed as active; further: % of control where 0% means no effect). The method, boiled down:
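ACTOne HEK293 cells carry a modified cAMP-gated CNG channel and express endogenous PDE4; plated 1000 cells/well, compounds up to 22.9 uM final. Membrane-potential dye fluorescence (ex 535/em 590) was read; parental cells received 10 uM forskolin + 100 uM RO 20-1724.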

Assay [9] concerns the target Cytochrome P450 3A4 (Homo sapiens) (UniProt P08684). The experiment in a line: qHTS Assay for Inhibitors and Substrates of Cytochrome P450 3A4 (AID 884). Further: potency means the concentration at half of the fitted maximal effect; nearly all actives have a fitted effect of over 50% in size. The method, boiled down: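 Luminescent readout of luciferin produced by CYP3A4 (20 nM) dealkylation of Luciferin-PPXE, 25 uM (its KM). NADPH-driven reaction ran 60 min at RT after 10 min compound preincubation; data scaled to 57 uM ketoconazole as 100% inhibition.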

In assay [10] the target is Cytochrome P450 2D6 (Homo sapiens) (UniProt P10635). Description: qHTS Assay for Inhibitors and Substrates of Cytochrome P450 2D6 (AID 891). Further: potency means the concentration at half of the fitted maximal effect; nearly all actives have a fitted effect of over 60% in size. The procedure, abridged: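 Luminescent read-out of luciferin formed by 5 nM human CYP2D6 demethylating 30 uM Luciferin-ME EGE (Km level) over 60 min at room temperature after NADPH regeneration addition. Data normalized to full inhibition by 1.43 uM quinidine.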
Sequence of Cytochrome P450 2D6 (Homo sapiens) (P10635 whole entry, looked up): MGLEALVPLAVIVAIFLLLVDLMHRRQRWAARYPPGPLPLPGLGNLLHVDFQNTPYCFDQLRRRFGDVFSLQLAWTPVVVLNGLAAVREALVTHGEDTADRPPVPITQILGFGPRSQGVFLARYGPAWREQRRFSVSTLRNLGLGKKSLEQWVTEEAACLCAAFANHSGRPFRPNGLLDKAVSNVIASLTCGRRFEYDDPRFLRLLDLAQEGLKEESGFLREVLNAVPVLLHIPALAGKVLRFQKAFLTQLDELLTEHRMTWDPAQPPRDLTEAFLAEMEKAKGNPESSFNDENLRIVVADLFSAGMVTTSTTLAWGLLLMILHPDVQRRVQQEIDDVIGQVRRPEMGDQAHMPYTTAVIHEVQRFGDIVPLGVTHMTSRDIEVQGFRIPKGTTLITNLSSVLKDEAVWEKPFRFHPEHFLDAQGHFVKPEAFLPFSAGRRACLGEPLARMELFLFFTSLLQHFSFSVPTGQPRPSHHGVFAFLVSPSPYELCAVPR
A general note: qHTS replaces the single test concentration by a dilution series.

The target in assay [11] is Cytochrome P450 2C19 (Homo sapiens) (UniProt P33261). The experiment in a line: qHTS Assay for Inhibitors and Substrates of Cytochrome P450 2C19 (AID 899). Further: potency means the concentration at half of the fitted maximal effect; nearly all actives have a fitted effect of over 60% in size. The method, boiled down: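 Luminescence readout of luciferin formed from 10uM Luciferin-H EGE (KM level) by 5 nM CYP2C19 in 50mM KPO4. 60 min NADPH-driven reaction at 37C after 10 min compound preincubation; data scaled to 57uM ketoconazole inhibition.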

Assay [12] deals with Dual specificity protein kinase CLK4 (Homo sapiens) (UniProt Q9HAZ1). Description: qHTS Assay for Inhibitors of CDC-like Kinase 4 (ADP-FP Assay) (AID 1795).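 Further: recombinant human CLK4 phosphorylating RS repeat peptide at 1 µM ATP; on the % scale 0 is the no-effect control and ±100 the full control effect; nearly all actives have a fitted effect of over 60% in size.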 The procedure, abridged:
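Kinase activity was measured as ADP production using Transcreener orange tracer (4 nM) and ADP antibody (1 ug/mL) fluorescence polarization, with ADP calculated from a calibration curve. The 1 h reaction contained 6.25 nM Clk4, 1 uM ATP and 100 uM RS peptide at pH 7.5 with Mg2+.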

Assay [13] has as its target Ubiquitin carboxyl-terminal hydrolase 1 (Homo sapiens) (UniProt O94782). Description: Inhibitors of USP1/UAF1: Pilot qHTS (AID 504865).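 Further: rhodamine fluorescence freed from ubiquitin-rhodamine substrate followed over time; top concentration of the series differs between compounds; on the % scale 0 is the no-effect control and ±100 the full control effect; nearly all actives have a fitted effect of over 35% in size.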 The procedure, abridged:
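Deubiquitinase activity followed as kinetic rhodamine fluorescence release from 150 nM Ub-Rho. 1 nM USP1/UAF1 with compound, after 15 min room-temperature preincubation, in HEPES pH 7.8 buffer containing TCEP, EDTA, BSA and Tween-20.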

The target of assay [14] is Lysosomal acid glucosylceramidase (Homo sapiens) (UniProt P04062). The experiment in a line: Glucocerebrosidase-p2 (AID 348; in the data active means potency below about 10 µM; further: potency means the concentration at half of the fitted maximal effect). Particulars: purified GBA, blue fluorogenic substrate, 40 min. The procedure, abridged:
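Normal human glucocerebrosidase (0.2 nM) with blue fluorogenic substrate (80 uM final) in citrate/phosphate pH 5.9 with 10mM sodium taurocholate, 0.01% tween-20; 40 min RT, NaOH/glycine stop; fluorescence Ex 365/Em 440; AC50 from a titration from 0.6 nM upwards.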

Assay [15] in a line: HepG2 viability counterscreen (readout 2: ATP content) against the NCATS DSHEA and TCM libraries (AID 1794840).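 Further: HepG2 cells exposed to substances for about 24 h; 0% is about no effect.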 The method, boiled down: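 Readout 1: cellular protease activity, GF-AFC substrate (25 uM final, 30 min, fluorescence 380/510 nm). Readout 2: ATP content by CellTiter-Glo luminescence after 30 min at RT. Both follow ~24 h exposure of HepG2 cells (1,000/well) to substances.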
Background: The purpose of a counterscreen is to sort out artefacts and off-target activity.

Assay [16] has as its target Cytochrome P450 3A4 (Homo sapiens) (UniProt P08684). The experiment in a line: qHTS for inhibitors of CYP3A4 against the NCATS DSHEA and TCM libraries (AID 1919971).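 Further: on the % scale 0 is the no-effect control and ±100 the full control effect; inhibition lowers luminescence from luciferin made by CYP3A4.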 The procedure, abridged:
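Isoform-specific enzyme and substrate levels; enzyme-free wells as background. Reaction: 1x NADPH regenerating system, 30-45 min, room temperature, shielded from light; luminescent detection reagent added, 30 min.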

For assay [17], the target named is Cytochrome P450 2D6 (Homo sapiens) (UniProt P10635). The experiment in a line: qHTS for inhibitors of CYP2D6 against the NCATS DSHEA and TCM libraries (AID 1919972). Further: on the % scale 0 is the no-effect control and ±100 the full control effect. The procedure, abridged: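 qHTS, concentration–response format with most substances from 19.5 nM. CYP2D6 + pro-luciferin substrate, 15 min with compound, then 1x NADPH regen, 30–45 min RT dark. Glo detection 30 min, luminescence. Quinidine control.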

A short description of assay [18]: KB-3-1 P-gp reporter qHTS against the NCATS DSHEA and TCM libraries (AID 1919975). Further: 0% is about no effect. The method, boiled down: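 Cell viability by CellTiter-Glo luminescence following ~72 h compound exposure (concentration-response). Uses parental, non-P-gp-overexpressing KB-3-1 line, 500 cells/well in DMEM/10% FBS, attached ~4 h before dosing.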
The nature of assay [19]: Dual reporter qHTS for agonist of Pregnane X Receptor (hPXR) against the NCATS DSHEA and TCM libraries: Fluorescence readout (AID 1920058). Further: 0% is about no effect. The procedure, abridged: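 In this qHTS counter-read, reporter-bearing HepG2 cells in charcoal-stripped serum received substances for approximately 24 h before viability was assessed fluorometrically with CellTiter-Fluor.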
Assay [20] deals with Nuclear receptor subfamily 1 group I member 2 (Homo sapiens) (UniProt O75469). The experiment in a line: Dual reporter qHTS for agonist of Pregnane X Receptor (hPXR) against the NCATS DSHEA and TCM libraries: Luminescence readout (AID 1920059). Further: 0% is about no effect. The method, boiled down: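 Luminescent PXR reporter read (ONE-Glo) after a CellTiter-Fluor viability read, following 24 h, 37C treatment of HepG2 cells stably carrying hPXR-Luc.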
Sequence of Nuclear receptor subfamily 1 group I member 2 (Homo sapiens) (O75469 whole entry, looked up): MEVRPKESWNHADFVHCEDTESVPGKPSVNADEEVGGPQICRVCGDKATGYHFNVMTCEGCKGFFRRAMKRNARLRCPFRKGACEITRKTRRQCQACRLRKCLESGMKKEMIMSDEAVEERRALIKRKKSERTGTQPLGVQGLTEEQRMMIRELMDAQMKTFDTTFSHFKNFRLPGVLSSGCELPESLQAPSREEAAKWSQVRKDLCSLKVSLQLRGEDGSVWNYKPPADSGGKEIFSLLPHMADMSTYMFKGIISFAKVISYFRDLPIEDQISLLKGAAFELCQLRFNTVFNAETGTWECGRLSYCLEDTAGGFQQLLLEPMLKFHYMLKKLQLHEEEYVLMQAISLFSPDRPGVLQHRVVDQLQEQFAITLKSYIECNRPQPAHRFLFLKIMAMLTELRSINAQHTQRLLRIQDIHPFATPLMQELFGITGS

For assay [21] the target is unchanged. Description: Dual reporter qHTS for antagonist of Pregnane X Receptor (hPXR) against the NCATS DSHEA and TCM libraries: Luminescence Readout (AID 1920060).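 Further: HepG2 cells carrying hPXR luciferase reporter stimulated with rifampicin at 2 µM; 0% is about no effect.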 The method, boiled down: (§1)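 Antagonist mode: rifampicin 2 uM final co-added with compounds to hPXR-LucHepG2 cells for 24 h at 37C. Viability by CellTiter-Fluor, Ex/Em 405/540 nm, 1 h; reporter by ONE-Glo luminescence.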

The nature of assay [22]: Dual reporter qHTS for antagonist of Pregnane X Receptor (hPXR) against the NCATS DSHEA and TCM libraries: Fluorescence Readout (AID 1920061). Further: 0% is about no effect. The method, boiled down:
as §1

Unmarked numbers belong to inactive results. Records with an inconclusive call do not appear. Calls of active or inactive are those of the source. Unless noted, the call rests on the fitted dose curve; in most records, active means well fitted curve in the direction sought with a large enough effect; inconclusive means small, poorly fitted or top-dose-only effect, or another doubt; inactive means no such curve, though single readings can be large; an effect the other way counts as inactive or inconclusive.

Results on 4 compounds are retold here after PubChem BioAssay (NCATS).

Sequence of Dual specificity protein kinase CLK4 (Homo sapiens) (Q9HAZ1 whole entry, looked up): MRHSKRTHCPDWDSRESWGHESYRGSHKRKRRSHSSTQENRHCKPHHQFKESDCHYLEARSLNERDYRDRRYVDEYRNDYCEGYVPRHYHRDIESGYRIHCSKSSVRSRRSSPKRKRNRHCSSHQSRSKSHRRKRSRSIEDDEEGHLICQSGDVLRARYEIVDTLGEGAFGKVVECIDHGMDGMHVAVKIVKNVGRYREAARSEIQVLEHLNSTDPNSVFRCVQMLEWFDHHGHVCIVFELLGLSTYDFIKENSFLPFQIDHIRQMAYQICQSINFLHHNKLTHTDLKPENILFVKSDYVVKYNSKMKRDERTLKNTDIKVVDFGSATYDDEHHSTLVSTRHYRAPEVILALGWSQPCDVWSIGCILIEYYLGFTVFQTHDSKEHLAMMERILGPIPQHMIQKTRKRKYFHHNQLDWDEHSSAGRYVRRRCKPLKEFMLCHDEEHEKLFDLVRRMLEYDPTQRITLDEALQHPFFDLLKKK
Sequence of Ubiquitin carboxyl-terminal hydrolase 1 (Homo sapiens) (O94782 whole entry, looked up): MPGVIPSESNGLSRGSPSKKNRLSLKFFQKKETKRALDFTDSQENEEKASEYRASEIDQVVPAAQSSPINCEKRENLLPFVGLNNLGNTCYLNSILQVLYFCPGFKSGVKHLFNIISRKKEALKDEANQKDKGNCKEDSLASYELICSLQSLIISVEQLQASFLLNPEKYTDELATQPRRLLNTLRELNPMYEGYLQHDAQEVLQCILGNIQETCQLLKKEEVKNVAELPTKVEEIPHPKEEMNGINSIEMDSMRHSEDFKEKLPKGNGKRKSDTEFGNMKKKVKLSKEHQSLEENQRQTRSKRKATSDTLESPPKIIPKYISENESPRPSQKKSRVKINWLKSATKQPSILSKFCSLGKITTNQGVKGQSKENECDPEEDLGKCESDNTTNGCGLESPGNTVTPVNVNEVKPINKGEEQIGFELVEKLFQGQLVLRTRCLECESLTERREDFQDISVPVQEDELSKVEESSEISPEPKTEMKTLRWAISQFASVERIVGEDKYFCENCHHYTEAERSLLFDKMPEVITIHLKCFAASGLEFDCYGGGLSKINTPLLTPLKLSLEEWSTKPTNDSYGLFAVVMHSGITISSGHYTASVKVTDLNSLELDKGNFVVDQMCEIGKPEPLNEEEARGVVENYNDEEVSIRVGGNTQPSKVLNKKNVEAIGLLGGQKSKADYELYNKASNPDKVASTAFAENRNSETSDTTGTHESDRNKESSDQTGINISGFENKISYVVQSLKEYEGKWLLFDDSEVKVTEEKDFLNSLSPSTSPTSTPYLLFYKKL
Sequence of 3',5'-cyclic-AMP phosphodiesterase 4B (Homo sapiens) (Q07343 whole entry, looked up): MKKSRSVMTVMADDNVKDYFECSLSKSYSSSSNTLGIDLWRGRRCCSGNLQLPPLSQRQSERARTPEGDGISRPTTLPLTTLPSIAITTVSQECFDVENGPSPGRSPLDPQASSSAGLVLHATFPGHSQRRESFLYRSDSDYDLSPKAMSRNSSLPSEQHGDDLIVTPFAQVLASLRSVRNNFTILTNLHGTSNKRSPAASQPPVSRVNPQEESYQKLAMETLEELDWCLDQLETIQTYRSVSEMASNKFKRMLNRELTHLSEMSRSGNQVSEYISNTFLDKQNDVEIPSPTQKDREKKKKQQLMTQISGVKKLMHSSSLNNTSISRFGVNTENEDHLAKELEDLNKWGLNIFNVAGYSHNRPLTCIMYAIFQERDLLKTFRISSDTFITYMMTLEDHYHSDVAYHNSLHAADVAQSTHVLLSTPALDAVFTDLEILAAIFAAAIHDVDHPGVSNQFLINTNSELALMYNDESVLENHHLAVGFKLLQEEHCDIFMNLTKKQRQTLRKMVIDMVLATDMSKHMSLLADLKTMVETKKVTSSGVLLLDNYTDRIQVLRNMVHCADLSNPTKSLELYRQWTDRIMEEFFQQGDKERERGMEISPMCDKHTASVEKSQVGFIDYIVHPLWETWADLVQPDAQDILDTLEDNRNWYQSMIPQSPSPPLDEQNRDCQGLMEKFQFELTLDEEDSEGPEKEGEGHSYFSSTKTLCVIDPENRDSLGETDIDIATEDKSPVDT
Sequence of Cytochrome P450 3A4 (Homo sapiens) (P08684 whole entry, looked up, canonical isoform): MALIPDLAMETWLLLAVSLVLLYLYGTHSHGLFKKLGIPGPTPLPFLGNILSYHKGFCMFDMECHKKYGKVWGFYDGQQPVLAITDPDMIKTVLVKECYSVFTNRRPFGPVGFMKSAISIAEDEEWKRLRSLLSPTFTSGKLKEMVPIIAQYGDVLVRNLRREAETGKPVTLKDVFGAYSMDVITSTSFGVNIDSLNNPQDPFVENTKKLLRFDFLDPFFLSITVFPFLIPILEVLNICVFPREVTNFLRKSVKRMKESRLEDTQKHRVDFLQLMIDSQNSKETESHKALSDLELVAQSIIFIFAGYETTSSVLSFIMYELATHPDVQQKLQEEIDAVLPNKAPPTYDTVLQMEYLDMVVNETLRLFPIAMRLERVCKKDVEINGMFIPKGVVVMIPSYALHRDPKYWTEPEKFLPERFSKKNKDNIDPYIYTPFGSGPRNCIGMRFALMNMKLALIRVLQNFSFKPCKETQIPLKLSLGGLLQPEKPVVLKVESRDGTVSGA

Take `COc1ccc2[nH]cc(CCNc3ncncc3-c3ccccc3C(F)(F)F)c2c1`: the activity change, negative = inhibition is 3.8% in [1] and -3.73% in assay [3]. The Potency is 10 µM (active) in assay [2]; over 46 µM in assay [5]; over 46 µM in assay [6]; 0.251 µM (active) in assay [9]; 2 µM (active) in [10]; 0.251 µM (active) in assay [11]. Also, in [4], the compound was called inactive. Moreover, the Potency entry in assay [7], in assay [8], in [12] and in [13] was “inactive” throughout.

With `COc1ccccc1CNc1nc(-c2cccc(NS(C)(=O)=O)c2)nc2ccccc12`, the figures for the Potency in assay [14], in assay [5] and in [6] were over 11.4 µM, over 46 µM and over 46 µM, respectively. Further, the results for the activity change, negative = inhibition in assay [1] and in [3] were -13.2% and -21%, respectively. Also, the Potency entry in assay [7], in [12] and in assay [13] was “inactive” in each case.

As for `CCCCCC/C=C/CCCCCCCCCC(=O)O`, the call in [15], in assay [18], in [19], in assay [21] and in assay [22] was inactive. Besides, the Potency result in [16], in [17] and in assay [20] was “inactive” throughout.

For `O=c1cnc2cnc(N3CCOCC3)nc2n1Cc1cccs1`, the activity change, negative = inhibition in [1] was -3.18%; in assay [3] it was -0.57%. Besides, the Potency in [2] is 2.51 µM (active); in [5], over 9.22 µM; in [6], over 46 µM. Moreover, the call in assay [4] was inactive. In addition, the Potency result in assay [8], in assay [12] and in assay [13] was “inactive” throughout.
